# Residue numbers refer to the chain shown, from its start.
# What was measured:
# Test in all cases: PBM; 200 nM protein, PBS
# Settings in all cases: dsDNA, one strand shown
# [1] = biological target: CRX (Homo sapiens, UniProt O43186 26-111)
# [2] = biological target: CRX (Homo sapiens, UniProt O43186 26-111, E42D)
# [3] = biological target: CRX (Homo sapiens, UniProt O43186 26-111, R41L)
# [4] = biological target: T1, NKX2-4 (Homo sapiens, UniProt Q9H2Z4 175-261, P217L)
# T1 sequence: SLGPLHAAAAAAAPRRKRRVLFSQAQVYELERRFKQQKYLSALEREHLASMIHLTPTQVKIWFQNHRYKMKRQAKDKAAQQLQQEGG
# [5] = biological target: T2, SIX6 (Homo sapiens, UniProt O95475 114-200, L167I)
# T2 sequence: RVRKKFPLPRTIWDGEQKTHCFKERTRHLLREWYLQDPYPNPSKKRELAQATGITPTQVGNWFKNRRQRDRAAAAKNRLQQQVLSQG
# [6] = biological target: T3, SIX6 (Homo sapiens, UniProt O95475 114-200, L143V)
# T3 sequence: T2 sequence with L30V, I54L
# [7] = biological target: T4, NKX2-4 (Homo sapiens, UniProt Q9H2Z4 175-261, T231S)
# T4 sequence: T1 sequence with L43P, T57S
# [8] = biological target: T5, SIX6 (Homo sapiens, UniProt O95475 114-200, H141N)
# T5 sequence: T2 sequence with H28N, I54L
# [9] = biological target: T6, SIX6 (Homo sapiens, UniProt O95475 114-200, T165P)
# T6 sequence: T2 sequence with T52P, I54L
# [10] = biological target: T7, SIX6 (Homo sapiens, UniProt O95475 114-200, L167M)
# T7 sequence: T2 sequence with I54M
# [11] = biological target: T8, NKX2-4 (Homo sapiens, UniProt Q9H2Z4 175-261)
# T8 sequence: T1 sequence with L43P
# [12] = biological target: T9, SIX6 (Homo sapiens, UniProt O95475 114-200, L143M)
# T9 sequence: T2 sequence with L30M, I54L
# [13] = biological target: T10, SIX6 (Homo sapiens, UniProt O95475 114-200, L143I)
# T10 sequence: T2 sequence with L30I, I54L
# [14] = biological target: T11, SIX6 (Homo sapiens, UniProt O95475 114-200, T165G)
# T11 sequence: T2 sequence with T52G, I54L
# [15] = biological target: T12, SIX6 (Homo sapiens, UniProt O95475 114-200, T139Q)
# T12 sequence: T2 sequence with T26Q, I54L
# [16] = biological target: T13, SIX6 (Homo sapiens, UniProt O95475 114-200, T165A)
# T13 sequence: T2 sequence with T52A, I54L
# [17] = biological target: T14, SIX6 (Homo sapiens, UniProt O95475 114-200, L167V)
# T14 sequence: T2 sequence with I54V
# [18] = biological target: T15, NKX2-4 (Homo sapiens, UniProt Q9H2Z4 175-261, R246Q)
# T15 sequence: T1 sequence with L43P, R72Q
# [19] = biological target: T16, SIX6 (Homo sapiens, UniProt O95475 114-200)
# T16 sequence: T2 sequence with I54L
# [20] = biological target: T17, SIX6 (Homo sapiens, UniProt O95475 114-200, T165I)
# T17 sequence: T2 sequence with T52I, I54L
# CRX (Homo sapiens, UniProt O43186 26-111, E42D), sequence (O43186 26-111 E42D): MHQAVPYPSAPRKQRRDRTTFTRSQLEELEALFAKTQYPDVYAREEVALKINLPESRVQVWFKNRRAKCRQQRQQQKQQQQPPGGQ
# CRX (Homo sapiens, UniProt O43186 26-111), sequence (O43186 26-111): as the sequence (O43186 26-111 E42D) above, with D17E counted along it
# CRX (Homo sapiens, UniProt O43186 26-111, R41L), sequence (O43186 26-111 R41L): as the sequence (O43186 26-111 E42D) above, with R16L, D17E counted along it
sequence,measurement,setting,value
CCTGGTGC,binding signal,[1],"8.29 upbm affinity estimate (log intensity, higher = more binding, comparable within an allelic series)"
same,binding signal,[2],"8.25 upbm affinity estimate (log intensity, higher = more binding, comparable within an allelic series)"
same,binding signal,[3],"8.32 upbm affinity estimate (log intensity, higher = more binding, comparable within an allelic series)"
ACCCAGTG,binding signal,[1],"8.01 upbm affinity estimate (log intensity, higher = more binding, comparable within an allelic series)"
same,binding signal,[2],"8.16 upbm affinity estimate (log intensity, higher = more binding, comparable within an allelic series)"
same,binding signal,[3],"8.13 upbm affinity estimate (log intensity, higher = more binding, comparable within an allelic series)"
GGTCGAAC,binding signal,[1],"8.09 upbm affinity estimate (log intensity, higher = more binding, comparable within an allelic series)"
same,binding signal,[2],"8.11 upbm affinity estimate (log intensity, higher = more binding, comparable within an allelic series)"
same,binding signal,[3],"8.1 upbm affinity estimate (log intensity, higher = more binding, comparable within an allelic series)"
GATTATCC,binding signal,[1],"12.9 upbm affinity estimate (log intensity, higher = more binding, comparable within an allelic series)"
same,binding signal,[2],"12.9 upbm affinity estimate (log intensity, higher = more binding, comparable within an allelic series)"
same,binding signal,[3],"12.8 upbm affinity estimate (log intensity, higher = more binding, comparable within an allelic series)"
CAGGAACG,binding signal,[1],"8.49 upbm affinity estimate (log intensity, higher = more binding, comparable within an allelic series)"
same,binding signal,[2],"8.54 upbm affinity estimate (log intensity, higher = more binding, comparable within an allelic series)"
same,binding signal,[3],"8.36 upbm affinity estimate (log intensity, higher = more binding, comparable within an allelic series)"
CGAGTGCG,binding signal,[1],"8.19 upbm affinity estimate (log intensity, higher = more binding, comparable within an allelic series)"
same,binding signal,[2],"8.15 upbm affinity estimate (log intensity, higher = more binding, comparable within an allelic series)"
same,binding signal,[3],"8.17 upbm affinity estimate (log intensity, higher = more binding, comparable within an allelic series)"
ATTAAGCC,binding signal,[1],"12.8 upbm affinity estimate (log intensity, higher = more binding, comparable within an allelic series)"
same,binding signal,[2],"12.8 upbm affinity estimate (log intensity, higher = more binding, comparable within an allelic series)"
same,binding signal,[3],"12.2 upbm affinity estimate (log intensity, higher = more binding, comparable within an allelic series)"
GGGCTCCA,binding signal,[1],"8.35 upbm affinity estimate (log intensity, higher = more binding, comparable within an allelic series)"
same,binding signal,[2],"8.31 upbm affinity estimate (log intensity, higher = more binding, comparable within an allelic series)"
same,binding signal,[3],"8.31 upbm affinity estimate (log intensity, higher = more binding, comparable within an allelic series)"
ATTTAAGA,binding signal,[1],"11.1 upbm affinity estimate (log intensity, higher = more binding, comparable within an allelic series)"
same,binding signal,[2],"10.8 upbm affinity estimate (log intensity, higher = more binding, comparable within an allelic series)"
same,binding signal,[3],"10.4 upbm affinity estimate (log intensity, higher = more binding, comparable within an allelic series)"
TGCGTCCA,binding signal,[1],"8.29 upbm affinity estimate (log intensity, higher = more binding, comparable within an allelic series)"
same,binding signal,[2],"8.26 upbm affinity estimate (log intensity, higher = more binding, comparable within an allelic series)"
same,binding signal,[3],"8.23 upbm affinity estimate (log intensity, higher = more binding, comparable within an allelic series)"
CAACCTGC,binding signal,[1],"8.42 upbm affinity estimate (log intensity, higher = more binding, comparable within an allelic series)"
same,binding signal,[2],"8.42 upbm affinity estimate (log intensity, higher = more binding, comparable within an allelic series)"
same,binding signal,[3],"8.35 upbm affinity estimate (log intensity, higher = more binding, comparable within an allelic series)"
GCAACCGC,binding signal,[1],"8.47 upbm affinity estimate (log intensity, higher = more binding, comparable within an allelic series)"
same,binding signal,[2],"8.38 upbm affinity estimate (log intensity, higher = more binding, comparable within an allelic series)"
same,binding signal,[3],"8.34 upbm affinity estimate (log intensity, higher = more binding, comparable within an allelic series)"
TAAGATTA,binding signal,[1],"12.8 upbm affinity estimate (log intensity, higher = more binding, comparable within an allelic series)"
same,binding signal,[2],"12.6 upbm affinity estimate (log intensity, higher = more binding, comparable within an allelic series)"
same,binding signal,[3],"12.4 upbm affinity estimate (log intensity, higher = more binding, comparable within an allelic series)"
CCCTGCGC,binding signal,[4],"9.21 upbm affinity estimate (log intensity, higher = more binding, comparable within an allelic series)"
same,binding signal,[5],"8.93 upbm affinity estimate (log intensity, higher = more binding, comparable within an allelic series)"
same,binding signal,[6],"8.85 upbm affinity estimate (log intensity, higher = more binding, comparable within an allelic series)"
same,binding signal,[7],"9.11 upbm affinity estimate (log intensity, higher = more binding, comparable within an allelic series)"
same,binding signal,[8],"8.92 upbm affinity estimate (log intensity, higher = more binding, comparable within an allelic series)"
same,binding signal,[9],"8.96 upbm affinity estimate (log intensity, higher = more binding, comparable within an allelic series)"
same,binding signal,[10],"8.94 upbm affinity estimate (log intensity, higher = more binding, comparable within an allelic series)"
same,binding signal,[11],"9.27 upbm affinity estimate (log intensity, higher = more binding, comparable within an allelic series)"
same,binding signal,[12],"8.96 upbm affinity estimate (log intensity, higher = more binding, comparable within an allelic series)"
same,binding signal,[13],"8.9 upbm affinity estimate (log intensity, higher = more binding, comparable within an allelic series)"
same,binding signal,[14],"8.89 upbm affinity estimate (log intensity, higher = more binding, comparable within an allelic series)"
same,binding signal,[15],"8.98 upbm affinity estimate (log intensity, higher = more binding, comparable within an allelic series)"
same,binding signal,[16],"8.88 upbm affinity estimate (log intensity, higher = more binding, comparable within an allelic series)"
same,binding signal,[17],"9 upbm affinity estimate (log intensity, higher = more binding, comparable within an allelic series)"
same,binding signal,[18],"9.27 upbm affinity estimate (log intensity, higher = more binding, comparable within an allelic series)"
same,binding signal,[19],"8.86 upbm affinity estimate (log intensity, higher = more binding, comparable within an allelic series)"
same,binding signal,[20],"8.88 upbm affinity estimate (log intensity, higher = more binding, comparable within an allelic series)"
